# ULK1 inh: ULK1 kinase inhibitors, primary screen, biochemical, AlphaScreen; Serine/threonine-protein kinase ULK1 (Homo sapiens), O75385; AlphaScreen Atg13 phosphorylation by ULK1, luminescence; inhibition, % at 5.96 µM; actives 1.9% (n = 30,000); AID 1259251, 2017; in the data active means inhibition above about 43%;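 further: 0% = median of compound wells and 100% = no enzyme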
# ASK1 inh: ASK1 kinase inhibitors, primary screen, biochemical, AlphaScreen; inhibition, % at 7.44 µM; AlphaScreen MKK6 phosphorylation by ASK1, luminescence; actives 0.99% (n = 22,000); Mitogen-activated protein kinase kinase kinase 5 (Homo sapiens), Q99683; in the data active means inhibition above about 35%;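 further: 0% = median of compound wells and 100% = no enzyme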
# * marks the source's active call; other numbers are inactive results; . = not tested or not shown. Only some compounds are listed: those with a hit (about 2.4% of all), similar ones and a draw of the others.
SMILES,ULK1 inh,ASK1 inh
COc1cc2nc(Nc3ncccn3)nc(Nc3ccc(N4CCOCC4)cc3)c2cc1OC,-7.3,-0.7
Cn1c(Nc2nc(NCCCN3CCCC3=O)c3ncn(CCN4CCCC4=O)c3n2)nc2ccccc21,13.2,-7.7
CCCc1cc(=O)[nH]c(-n2nc(C)cc2NC(=O)c2cccc(Cl)c2)n1,7.2,.
O=C(Nc1ccc2[nH]ncc2c1)[C@H]1CCCN1,44.6*,-12.0
Cc1ncn(-c2ccc(Nc3ncc(Cl)c(-c4cn[nH]c4)n3)cc2)n1,72.6*,-43.4
CCCNc1ccnc(Nc2ccc(N3CCOCC3)cc2)n1,-2.8,13.5
c1ccc(OCCNc2nc(-c3csc4ccccc34)nc3c2ncn3C2CCCCC2)cc1,2.6,3.8
FC(F)(F)c1cccc(CNc2nc(N3CCN(Cc4ccc5c(c4)OCO5)CC3)nc3c2ncn3-c2ccsc2)c1,6.6,20.1
Oc1cc(O)c2c(c1)O[C@H](c1ccc(O)c(O)c1)[C@@H](O)C2,52.7*,.
COc1ccc(-c2nccc(NCc3nc4ccccc4[nH]3)n2)cn1,-8.8,-16.7
CC(C)N(CCNc1cc(Nc2ccc(N3CCOCC3)cc2)ncn1)C(C)C,-1.1,-20.4
N[C@H]1CCC[C@H](C(=O)Nc2cccc3c(=O)[nH]cnc23)C1,53.1*,8.6
COC1=C(N)C(=O)c2nc(-c3nc(C(=O)O)c(C)c(-c4ccc(OC)c(OC)c4O)c3N)ccc2C1=O,83.7*,.
Cc1[nH]ncc1-c1ccc2cnc(Nc3ccc(-n4cnc(N5CCOCC5)n4)cc3)nc2c1,76.2*,-45.5
Nc1ccc(O)c(N)c1,40.2,.
c1cncc(Nc2nc(NC3CC3)c3[nH]cnc3n2)c1,59.8*,-44.6
Cn1cc(-c2ccc3cnc(Nc4ccc(N5CCOCC5)nc4)nc3c2Cl)cn1,78.2*,22.3
c1cnn(Cc2ccc(Nc3nccc(-c4cncc(N5CCOCC5)c4)n3)cc2)c1,30.0,-4.2
CC(=O)Nc1ccc(NC(=O)Cc2cn(-c3ccc(Nc4ccncn4)nn3)c3ccccc23)cc1,17.1,16.5
Cc1ncn(-c2ccc(Nc3ncc4cccc(-c5ccc(N6CCOCC6)nc5)c4n3)cc2)n1,23.6,4.6
CC(=O)Nc1ccc(Nc2nc(Nc3cnccn3)nc3c2ncn3C(C)C)cc1,61.3*,7.8
CNC(=O)c1ncccc1Nc1cc(Nc2ccc3c(c2)NC(=O)C3)ncc1C(F)(F)F,4.1,8.9
CNC(=O)c1ccccc1Nc1cc(NC(=O)Cc2ccccc2OC)ncc1C(F)(F)F,51.3*,14.4
Cc1n[nH]c(C)c1-c1ccc2cnc(Nc3ccc(-n4cnc(N5CCOCC5)n4)cc3)nc2c1,-6.9,-51.1
CC(C)N(CCNC(=O)c1csc(Nc2ccc(N3CCOCC3)cc2)n1)C(C)C,10.3,-3.3
SMILES,ULK1 inh,ASK1 inh
O=C(Nc1cccc(Nc2nccc(-c3ccc4nc(C5CC5)[nH]c(=O)c4c3)n2)c1)N1CCCC1,50.6*,0.8
COc1cc(Nc2nc(NCCN(C(C)C)C(C)C)c3[nH]cnc3n2)cc(OC)c1OC,9.8,4.6
CC(=O)Nc1ccc(Nc2cc(Nc3ccncc3)ncn2)cc1,79.3*,-1.8
COC(=O)[C@@H](N)Cc1ccc(O)c(O)c1,14.2,.
Cc1cccc(Nc2ccc3c(cnn3-c3cccc(C(=O)NCCN4CCN(C)CC4)c3)c2)c1Cl,-32.5,24.0
CC(C)n1c(N2CCOCC2)nc2c(NC3CC3)ncnc21,-4.2,2.7
O=C(O)c1cn(Cc2cccc(F)c2)nc1OCc1cccc(F)c1,-14.0,.
CNC(=O)c1ccccc1Nc1cc(NC(=O)Cc2ccc(OC)cc2)ncc1C#N,17.6,-7.9
CC(=O)Nc1ccc(/C=C2/SC(=O)NC2=O)cc1,2.3,.
Cc1ncn(-c2ccc(Nc3ncc4ccccc4n3)cc2)n1,43.5*,-24.6
N#Cc1cc(-c2ccnc(Nc3cccc(NC(=O)N4CCCC4)c3)n2)ccc1N1CCCC1,67.2*,12.5
Cc1ncn(-c2ccc(Nc3ncc4cccc(-c5cnn(C(C)C)c5)c4n3)cc2)n1,65.9*,-10.0
Cc1nc2ccc(Nc3nccc(-c4cncc(N5CCOCC5)c4)n3)cc2o1,-13.8,15.8
CC(C)n1cnc2c(Nc3ccccc3)nc(Cl)nc21,30.2,-3.1
Fc1ccc(Nc2nccc(-c3cncc(N4CCOCC4)c3)n2)cc1,17.1,21.8
Cc1ccc(-c2ncn(-c3ccc(Nc4ncc(Cl)c(-c5cnn(C)c5)n4)cc3)n2)cn1,6.9,15.8
CNC(=O)c1cc(F)ccc1Nc1cc(Nc2ccc(N3CCCC3=O)cc2)ncc1C(F)(F)F,73.1*,11.8
CC(=O)Nc1ccc(Nc2cc(C)nc(Nc3ccc(C(F)(F)F)cc3)n2)cc1,-34.3,28.3
Cc1cnc(-c2ccc(N3CCOCC3)nc2)nc1Nc1ccc(N2CCOCC2)cc1,52.1*,15.9
Cc1nn(C)c(C)c1-c1nc(NCCN(C(C)C)C(C)C)c2ncn(-c3ccsc3)c2n1,-0.4,-16.6
CN1CCN(c2ccc(-c3nc(NCCO)c4ncn(-c5ccccc5)c4n3)cc2)CC1,-4.9,-2.2
COc1cc(C=NNC(=O)c2ccncc2)ccc1O,12.9,.
CCNc1nc(Nc2ccc(N3CCOCC3)cc2)c2cc(OC)c(OC)cc2n1,6.9,43.1*
CC(C)n1cnc2c(Nc3ccc(N4CCOCC4)cc3)nc(Nc3cnccn3)nc21,65.0*,6.4
C[C@@H](N)C1CCC(C(=O)Nc2ccncc2)CC1 (some centres not stated),63.6*,14.6
SMILES,ULK1 inh,ASK1 inh
Cc1cc(Nc2nccc(-c3cc(C#N)cc(N4CCOCC4)c3)n2)ccc1N1CCOCC1,13.7,17.8
c1ccc(OCCNc2nc(Nc3ccc(N4CCOCC4)cc3)nc3nc[nH]c23)cc1,69.0*,26.3
CCNC(=S)N/N=C/c1ccccc1Oc1nc(OC)cc(OC)n1,-4.7,.
O=C(NCCN1CCCCC1)c1cccc(CN(C(=O)c2nc3ccc(-c4cn[nH]c4)cc3s2)C2CC2)c1,8.6,-2.0
Cn1cc(-c2ccc3cnc(Nc4ccccc4)c(Cl)c3c2)cn1,29.1,-74.1
O=C1CCCN1CCn1cnc2c(NCc3ccccc3)nc(N3CCc4ccccc4C3)nc21,-8.1,-6.4
Cc1nc(C)n(-c2ccc(Nc3nc(-c4cnn(C)c4)cc(N4CCOCC4)n3)cc2)n1,0.7,5.0
CNC(=O)c1ccccc1Nc1cc(NC(=O)Cc2ccsc2)ncc1C(F)(F)F,52.2*,-1.1
CCCNc1nc(N2CCN(c3ccccn3)CC2)nc2c1ncn2C(C)C,-3.9,14.7
COc1cc(Nc2ccnc(-c3ccc(N4CCOCC4)nc3)n2)cc(OC)c1OC,73.6*,8.5
O=C1CCCN1CCn1cnc2c(NCc3ccccc3)nc(N3CCN(Cc4ccc5c(c4)OCO5)CC3)nc21,-7.2,11.9
NC(=O)c1ccc(-c2cccc(C(=O)NCc3cccc(C(F)(F)F)c3)n2)cc1,-20.0,1.5
CC(C)n1c(N2CCCC2CO)nc2c(NCCO)ncnc21 (configuration not stated),6.2,5.8
c1cc(Nc2nccc(Nc3ccc(N4CCOCC4)cc3)n2)ccn1,27.9,9.9
O=C(Cc1cn(-c2ccc(N3CCc4ccccc4C3)nn2)c2ccccc12)NCc1ccccc1,4.4,0.8
Cn1cc(-c2cccc3cnc(Nc4ccc(-n5cnc(N6CCOCC6)n5)cc4)nc23)cn1,15.0,17.0
O=C(Nc1ccccc1)C1CCN(c2ccc(Nc3nccc4ccccc34)nn2)CC1,-3.5,0.8
COc1cc(Nc2nc(Nc3cccnc3)ncc2C)cc(OC)c1OC,32.5,4.8
Cn1nccc1Nc1nc(NCCCN2CCCC2=O)c2[nH]cnc2n1,-4.4,-6.4
CNC(=O)c1ccccc1Nc1cc(NC(=O)Cc2c(Cl)cccc2Cl)ncc1C(F)(F)F,-8.6,14.6

# Bioassay records (PubChem)
